To fix the notation:
B1: ENSMUSG00000043670.210|Diras1 (ssRNA)
RNA: GGGAGUUCUACAGUCCGACGAUCGCUUCGAUAUCCGCAUGCUAGUUUAUGUGCCUGUGUGUGUGGAUGGGUGUGUGUCUGUCUUGGGAUGGGGUGUUCUUGCACCACUUUGUGUUCUUAGUGAGACCACAGUGUAAGUGGCCGUGUGUGUGUGUGGGGGGGGGCACCUAGACAUUGUGGUGUGUCUGUAUGGCUCUGUGUUUUCAGGGGUGGGUGACACAGGCCUGUCUGAUGAGCACCAGGUCUGUUCCAGGCUGUGGCAAGCUGGCUCCUGGCUCAGAAGUGACAAAGCUGCAGUACAGAGCUCUUGCGGUCGCACUAGUGUGGAAUUCUCGGGUGUCAAGG
B2: ENSMUSG00000043670.207|Diras1 (ssRNA)
RNA: GGGAGUUCUACAGUCCGACGAUCGCUUCGAUAUCCGCAUGCUAGGUGACUUAGAAUUCUGUGUUUAUGUGCCUGUGUGUGUGGAUGGGUGUGUGUCUGUCUUGGGAUGGGGUGUUCUUGCACCACUUUGUGUUCUUAGUGAGACCACAGUGUAAGUGGCCGUGUGUGUGUGUGGGGGGGGGCACCUAGACAUUGUGGUGUGUCUGUAUGGCUCUGUGUUUUCAGGGGUGGGUGACACAGGCCUGUCUGAUGAGCACCAGGUCUGUUCCAGGCUGUGGCAAGCUGGCUCCUGGCUCAGAAGUGACUCUUGCGGUCGCACUAGUGUGGAAUUCUCGGGUGUCAAGG
B3: ENSMUSG00000043670.198|Diras1 (ssRNA)
RNA: GGGAGUUCUACAGUCCGACGAUCGCUUCGAUAUCCGCAUGCUAGAGACUGUCCAGGAGACUUGAGUGGCUCCUGGGCCUGUGUCCCACCCAGAUGAGGGUGACUUAGAAUUCUGUGUUUAUGUGCCUGUGUGUGUGGAUGGGUGUGUGUCUGUCUUGGGAUGGGGUGUUCUUGCACCACUUUGUGUUCUUAGUGAGACCACAGUGUAAGUGGCCGUGUGUGUGUGUGGGGGGGGGCACCUAGACAUUGUGGUGUGUCUGUAUGGCUCUGUGUUUUCAGGGGUGGGUGACACAGGCCUGUCUGACUCUUGCGGUCGCACUAGUGUGGAAUUCUCGGGUGUCAAGG
B4: ENSMUSG00000043670.209|Diras1 (ssRNA)
RNA: GGGAGUUCUACAGUCCGACGAUCGCUUCGAUAUCCGCAUGCUAUUCUGUGUUUAUGUGCCUGUGUGUGUGGAUGGGUGUGUGUCUGUCUUGGGAUGGGGUGUUCUUGCACCACUUUGUGUUCUUAGUGAGACCACAGUGUAAGUGGCCGUGUGUGUGUGUGGGGGGGGGCACCUAGACAUUGUGGUGUGUCUGUAUGGCUCUGUGUUUUCAGGGGUGGGUGACACAGGCCUGUCUGAUGAGCACCAGGUCUGUUCCAGGCUGUGGCAAGCUGGCUCCUGGCUCAGAAGUGACAAAGCUGCAGUCUCUUGCGGUCGCACUAGUGUGGAAUUCUCGGGUGUCAAGG
B5: ENSMUSG00000043670.203|Diras1|6:10;40:44;54:63;69:76;109:113;142:154;178:183;186:190;195:199 (ssRNA)
RNA: GGGAGUUCUACAGUCCGACGAUCGCUUCGAUAUCCGCAUGCUAGGGCCACACACCCACCCAGAUGAGGGUGACUUAGAAUUCACACAUUAUGUGCCACACACACACGAUGGCACACACACUGUCUUGGGAUGGGGUGUUCUUGCACCACUUACACAUCUUAGUGAGACCACAGUGUAAGUGGCCCACACACACACACGGGGGGGGCACCUAGACAUUGUGCACACACUCAUACGCUCACACAUUUCAGGGGUGGGUGACACAGGCCUGUCUGAUGAGCACCAGGUCUGUUCCAGGCUGUGGCACUCUUGCGGUCGCACUAGUGUGGAAUUCUCGGGUGUCAAGG
B6: ENSMUSG00000043670.211|Diras1 (ssRNA)
RNA: GGGAGUUCUACAGUCCGACGAUCGCUUCGAUAUCCGCAUGCUAGUGCCUGUGUGUGUGGAUGGGUGUGUGUCUGUCUUGGGAUGGGGUGUUCUUGCACCACUUUGUGUUCUUAGUGAGACCACAGUGUAAGUGGCCGUGUGUGUGUGUGGGGGGGGGCACCUAGACAUUGUGGUGUGUCUGUAUGGCUCUGUGUUUUCAGGGGUGGGUGACACAGGCCUGUCUGAUGAGCACCAGGUCUGUUCCAGGCUGUGGCAAGCUGGCUCCUGGCUCAGAAGUGACAAAGCUGCAGUACAGAGGCCUCACUCUUGCGGUCGCACUAGUGUGGAAUUCUCGGGUGUCAAGG
B7: ENSMUSG00000043670.215|Diras1 (ssRNA)
RNA: GGGAGUUCUACAGUCCGACGAUCGCUUCGAUAUCCGCAUGCUAGUGUCUGUCUUGGGAUGGGGUGUUCUUGCACCACUUUGUGUUCUUAGUGAGACCACAGUGUAAGUGGCCGUGUGUGUGUGUGGGGGGGGGCACCUAGACAUUGUGGUGUGUCUGUAUGGCUCUGUGUUUUCAGGGGUGGGUGACACAGGCCUGUCUGAUGAGCACCAGGUCUGUUCCAGGCUGUGGCAAGCUGGCUCCUGGCUCAGAAGUGACAAAGCUGCAGUACAGAGGCCUCAGUGUGAGGUCAUCACCUCACAGUGCUCUUGCGGUCGCACUAGUGUGGAAUUCUCGGGUGUCAAGG
B8: ENSMUSG00000043670.203|Diras1 (ssRNA)
RNA: GGGAGUUCUACAGUCCGACGAUCGCUUCGAUAUCCGCAUGCUAGGGCCUGUGUCCCACCCAGAUGAGGGUGACUUAGAAUUCUGUGUUUAUGUGCCUGUGUGUGUGGAUGGGUGUGUGUCUGUCUUGGGAUGGGGUGUUCUUGCACCACUUUGUGUUCUUAGUGAGACCACAGUGUAAGUGGCCGUGUGUGUGUGUGGGGGGGGGCACCUAGACAUUGUGGUGUGUCUGUAUGGCUCUGUGUUUUCAGGGGUGGGUGACACAGGCCUGUCUGAUGAGCACCAGGUCUGUUCCAGGCUGUGGCACUCUUGCGGUCGCACUAGUGUGGAAUUCUCGGGUGUCAAGG
B9: ENSMUSG00000043670.212|Diras1 (ssRNA)
RNA: GGGAGUUCUACAGUCCGACGAUCGCUUCGAUAUCCGCAUGCUAGUGUGUGUGGAUGGGUGUGUGUCUGUCUUGGGAUGGGGUGUUCUUGCACCACUUUGUGUUCUUAGUGAGACCACAGUGUAAGUGGCCGUGUGUGUGUGUGGGGGGGGGCACCUAGACAUUGUGGUGUGUCUGUAUGGCUCUGUGUUUUCAGGGGUGGGUGACACAGGCCUGUCUGAUGAGCACCAGGUCUGUUCCAGGCUGUGGCAAGCUGGCUCCUGGCUCAGAAGUGACAAAGCUGCAGUACAGAGGCCUCAGUGUGACUCUUGCGGUCGCACUAGUGUGGAAUUCUCGGGUGUCAAGG

Whole data set: some 9,900 sequences, median “r (bound/input frequency ratio)” near 0.7, cut for the highest 2% near 6.5. This is one part of a sample in which the highest values are shown more often than they occur.

Binding signal data for 9 molecules are collected here from publication PMC12864922, “TDP-43 directly inhibits mRNA accumulation in neurites through modulation of mRNA stability”.

The target of the assay is TDP-43 (Homo sapiens, UniProt Q13148 1-414). Nature of the assay: RNA Bind-n-Seq with designed 260-mer pool; 25 mM Tris-HCl, 150 mM KCl, 3 mM MgCl2, BSA (printed 500 mg/mL), 20 units/mL SUPERase IN; pH not stated; 500 nM RNA pool, 1 h, 4 C; TDP-43 5, 50, 500 nM; high values mean tight binding. The following applies: protein: recombinant; tags: SBP (GST cleaved off with PreScission; pGEX-GST-SBP). Put shortly: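 For each oligo, R gives binding as its mapped-read-normalized abundance after pulldown divided by its abundance in input. Bead-captured SBP-tagged TDP-43 (5, 50 or 500 nM) was incubated with 500 nM of an in vitro-transcribed 260-nt 3′ UTR oligo pool for 1 h at 4 °C in 25 mM Tris-HCl, 150 mM KCl, 3 mM MgCl2, BSA and SUPERase IN on streptavidin beads. Washed, biotin-eluted RNA was reverse transcribed, PCR-amplified and sequenced.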
TDP-43, sequence (Q13148 whole entry): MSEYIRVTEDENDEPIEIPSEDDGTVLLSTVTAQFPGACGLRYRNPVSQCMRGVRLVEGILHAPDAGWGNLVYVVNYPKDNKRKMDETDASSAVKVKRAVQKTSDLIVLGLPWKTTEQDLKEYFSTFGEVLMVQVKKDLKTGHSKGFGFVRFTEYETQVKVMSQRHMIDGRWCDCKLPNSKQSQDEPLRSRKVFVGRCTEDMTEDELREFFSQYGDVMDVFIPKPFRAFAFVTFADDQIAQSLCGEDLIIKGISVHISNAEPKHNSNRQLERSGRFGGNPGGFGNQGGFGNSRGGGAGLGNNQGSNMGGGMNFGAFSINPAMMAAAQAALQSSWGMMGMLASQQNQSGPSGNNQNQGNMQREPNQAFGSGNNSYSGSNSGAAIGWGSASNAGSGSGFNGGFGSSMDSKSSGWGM
As to B1, the binding signal is 5.7 R (bound/input frequency ratio).
The value for B2 was 8.86 R (bound/input frequency ratio).
The result for B3 reads 4.93 R (bound/input frequency ratio); that for B4, 5.23 R (bound/input frequency ratio); that for B5, 1.5 R (bound/input frequency ratio).
With B6, the binding signal was 5.36 R (bound/input frequency ratio).
The result for B7 reads 3.25 R (bound/input frequency ratio).
Regarding B8, the binding signal was 7.32 R (bound/input frequency ratio).
Regarding B9, the binding signal is 6.14 R (bound/input frequency ratio).
